Source: PubChem BioAssay AID1159580 (chemical genetic matrix, 2015)
In all, about 5,500 compounds went through this assay and about 2,000 (36%) were called active. Another 18% or so got no clear call; they are omitted. Rule as the data show it: active = normalized growth mostly below about 0.91 (no sharp cut-off); inconclusive = no clear call, values can overlap the other calls; inactive = mostly above about 0.92. The list shows a part of the results.

Assay: chemical genetic growth profiling, strain panel (AID 1159580);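 also: tested at 20 µM; growth read once vehicle control cultures reached saturation at 30 °C; 1 = growth at the plate median or of vehicle wells; lower values mean less growth of the strain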
Details: growth OD

Measured: normalized growth

CC12CCCC(O)(C1)C1CC(C)(C)C1CC2 (configuration not stated)
active: S. cerevisiae deletion strains, locus YMR205C, strain PFK2, hits give low values 0.861 | S. cerevisiae deletion strains, locus YNL071W, strain lat1, hits give low values 0.859 | S. cerevisiae deletion strains, locus YOR270C, strain vph1, hits give low values 0.709
inactive: S. cerevisiae deletion strains, locus YJR066W, strain TOR1, hits give low values 0.95 | S. cerevisiae deletion strains, locus YKL009W, strain mrt4, hits give low values 1.02 | S. cerevisiae deletion strains, locus YKL068W, hits give low values 1.01 | S. cerevisiae deletion strains, locus YKL085W, strain MDH1 (second series), hits give low values 0.998 | S. cerevisiae deletion strains, locus YKL085W, strain MDH1, hits give low values 0.998 | S. cerevisiae deletion strains, locus YKL160W, strain elf1, hits give low values 0.954 | S. cerevisiae deletion strains, locus YKR001C, strain vps1, hits give low values 1.02 | S. cerevisiae deletion strains, locus YKR026C, strain gcn3, hits give low values 0.999 | S. cerevisiae deletion strains, locus YKR091W, strain srl3, hits give low values 0.991 | S. cerevisiae deletion strains, locus YLL001W, strain dnm1, hits give low values 0.925 | S. cerevisiae deletion strains, locus YLL026W, hits give low values 0.982 | S. cerevisiae deletion strains, locus YLL041C, strain sdh2, hits give low values 0.982 | S. cerevisiae deletion strains, locus YLR027C, strain aat2, hits give low values 0.948 | S. cerevisiae deletion strains, locus YLR039C, strain RIC1, hits give low values 0.972 | S. cerevisiae deletion strains, locus YLR058C, strain SHM2, hits give low values 1.01 | S. cerevisiae deletion strains, locus YLR102C, strain apc9, hits give low values 1.01 | S. cerevisiae deletion strains, locus YLR113W, strain HOG1, hits give low values 0.939 | S. cerevisiae deletion strains, locus YLR221C, strain rsa3, hits give low values 0.983 | S. cerevisiae deletion strains, locus YLR258W, strain gsy2, hits give low values 0.961 | S. cerevisiae deletion strains, locus YLR262C, strain YPT6 (second series), hits give low values 0.878 | S. cerevisiae deletion strains, locus YLR262C, strain YPT6, hits give low values 1.01 | S. cerevisiae deletion strains, locus YLR268W, strain sec22, hits give low values 0.992 | S. cerevisiae deletion strains, locus YLR320W, strain mms22, hits give low values 0.937 | S. cerevisiae deletion strains, locus YLR342W, strain FKS1, hits give low values 0.918 | S. cerevisiae deletion strains, locus YLR357W, strain rsc2, hits give low values 0.984 | S. cerevisiae deletion strains, locus YLR370C, strain arc18, hits give low values 0.981 | S. cerevisiae deletion strains, locus YLR371W, strain rom2, hits give low values 1.01 | S. cerevisiae deletion strains, locus YLR384C, strain iki3, hits give low values 1.01 | S. cerevisiae deletion strains, locus YLR418C, strain cdc73, hits give low values 1.1 | S. cerevisiae deletion strains, locus YML016C, strain PPZ1, hits give low values 1.01 | S. cerevisiae deletion strains, locus YML032C, strain rad52, hits give low values 1.02 | S. cerevisiae deletion strains, locus YML120C, strain ndi1, hits give low values 1 | S. cerevisiae deletion strains, locus YML124C, strain tub3, hits give low values 1.01 | S. cerevisiae deletion strains, locus YMR058W, strain fet3, hits give low values 0.985 | S. cerevisiae deletion strains, locus YMR078C, strain ctf18, hits give low values 1.02 | S. cerevisiae deletion strains, locus YMR125W, strain sto1, hits give low values 0.974 | S. cerevisiae deletion strains, locus YMR129W, hits give low values 1.01 | S. cerevisiae deletion strains, locus YMR223W, strain ubp8, hits give low values 1.02 | S. cerevisiae deletion strains, locus YMR231W, strain pep5, hits give low values 0.996 | S. cerevisiae deletion strains, locus YMR263W, strain SAP30, hits give low values 1.01 | S. cerevisiae deletion strains, locus YMR307W, strain GAS1, hits give low values 0.968 | S. cerevisiae deletion strains, locus YNL067W, strain RPL9B, hits give low values 1.02 | S. cerevisiae deletion strains, locus YNL153C, strain GIM3, hits give low values 1.02 | S. cerevisiae deletion strains, locus YNL183C, strain NPR1, hits give low values 0.953 | S. cerevisiae deletion strains, locus YNL209W, strain ssb2, hits give low values 1 | S. cerevisiae deletion strains, locus YNL233W, strain BNI4, hits give low values 1.02 | S. cerevisiae deletion strains, locus YNL248C, strain rpa49, hits give low values 1.01 | S. cerevisiae deletion strains, locus YNL250W, strain rad50, hits give low values 1.04 | S. cerevisiae deletion strains, locus YNL271C, strain bni1, hits give low values 0.998 | S. cerevisiae deletion strains, locus YNL298W, strain CLA4, hits give low values 0.993 | S. cerevisiae deletion strains, locus YNL307C, strain MCK1, hits give low values 1.02 | S. cerevisiae deletion strains, locus YNL322C, strain KRE1 (second series), hits give low values 0.974 | S. cerevisiae deletion strains, locus YNL322C, strain KRE1, hits give low values 1.01 | S. cerevisiae deletion strains, locus YNR049C, strain mso1, hits give low values 1 | S. cerevisiae deletion strains, locus YNR052C, strain pop2, hits give low values 1.03 | S. cerevisiae deletion strains, locus YOL012C, strain htz1 1.39 | S. cerevisiae deletion strains, locus YOL147C, strain pex11, hits give low values 0.997 | S. cerevisiae deletion strains, locus YOR001W, strain rrp6, hits give low values 1.05 | S. cerevisiae deletion strains, locus YOR061W, strain CKA2, hits give low values 1 | S. cerevisiae deletion strains, locus YOR069W, strain VPS5, hits give low values 1.01 | S. cerevisiae deletion strains, locus YOR070C, strain gyp1, hits give low values 0.975 | S. cerevisiae deletion strains, locus YOR080W, strain dia2, hits give low values 1.01 | S. cerevisiae deletion strains, locus YOR083W, strain WHI5, hits give low values 0.956 | S. cerevisiae deletion strains, locus YOR106W, strain vam3, hits give low values 0.986 | S. cerevisiae deletion strains, locus YOR136W, strain idh2, hits give low values 1.01 | S. cerevisiae deletion strains, locus YOR144C, strain elg1, hits give low values 1 | S. cerevisiae deletion strains, locus YOR184W, strain ser1, hits give low values 0.978 | S. cerevisiae deletion strains, locus YOR231W, strain MKK1, hits give low values 0.973 | S. cerevisiae deletion strains, locus YOR265W, strain rbl2, hits give low values 0.999 | S. cerevisiae deletion strains, locus YOR290C, strain snf2, hits give low values 0.954 | S. cerevisiae deletion strains, locus YOR316C, strain cot1, hits give low values 1.01 | S. cerevisiae deletion strains, locus YPL051W, strain arl3, hits give low values 0.939 | S. cerevisiae deletion strains, locus YPL055C, strain LGE1, hits give low values 1.01 | S. cerevisiae deletion strains, locus YPL078C, strain atp4, hits give low values 0.941 | S. cerevisiae deletion strains, locus YPL106C, strain sse1, hits give low values 0.892 | S. cerevisiae deletion strains, locus YPL240C, strain hsp82, hits give low values 0.991 | S. cerevisiae deletion strains, locus YPL241C, strain CIN2, hits give low values 0.999 | S. cerevisiae deletion strains, locus YPL256C, strain CLN2, hits give low values 0.958 | S. cerevisiae deletion strains, locus YPR119W, strain clb2, hits give low values 1.02 | S. cerevisiae deletion strains, locus YPR141C, strain kar3, hits give low values 1 | S. cerevisiae deletion strains, locus YPR163C, strain tif3, hits give low values 1.02 | S. cerevisiae deletion strains, locus YPR167C, strain met16, hits give low values 1.01 | S. cerevisiae deletion strains, strain wtn01, hits give low values 1.01 | S. cerevisiae strains, strain wild type, hits give low values 1.01
